From PubChem BioAssay
TSHR antag = antagonists of human thyroid stimulating hormone receptor; activity change, negative = inhibition, % at 11.5 µM; TSHR-expressing cells, TSH-stimulated cAMP HTRF, 2 h; hits give low values; P16473; AID 504810; 330,000 compounds, 0.2% hits;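 active = activity change below a set negative limit, meaning inhibition stronger than a set level, cut at about -70% in these data; inconclusive = activity change between two set negative limits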; also: % is scaled to controls: 0 for no effect and ±100 for the full control effect
Target sequence (P16473 whole entry, looked up): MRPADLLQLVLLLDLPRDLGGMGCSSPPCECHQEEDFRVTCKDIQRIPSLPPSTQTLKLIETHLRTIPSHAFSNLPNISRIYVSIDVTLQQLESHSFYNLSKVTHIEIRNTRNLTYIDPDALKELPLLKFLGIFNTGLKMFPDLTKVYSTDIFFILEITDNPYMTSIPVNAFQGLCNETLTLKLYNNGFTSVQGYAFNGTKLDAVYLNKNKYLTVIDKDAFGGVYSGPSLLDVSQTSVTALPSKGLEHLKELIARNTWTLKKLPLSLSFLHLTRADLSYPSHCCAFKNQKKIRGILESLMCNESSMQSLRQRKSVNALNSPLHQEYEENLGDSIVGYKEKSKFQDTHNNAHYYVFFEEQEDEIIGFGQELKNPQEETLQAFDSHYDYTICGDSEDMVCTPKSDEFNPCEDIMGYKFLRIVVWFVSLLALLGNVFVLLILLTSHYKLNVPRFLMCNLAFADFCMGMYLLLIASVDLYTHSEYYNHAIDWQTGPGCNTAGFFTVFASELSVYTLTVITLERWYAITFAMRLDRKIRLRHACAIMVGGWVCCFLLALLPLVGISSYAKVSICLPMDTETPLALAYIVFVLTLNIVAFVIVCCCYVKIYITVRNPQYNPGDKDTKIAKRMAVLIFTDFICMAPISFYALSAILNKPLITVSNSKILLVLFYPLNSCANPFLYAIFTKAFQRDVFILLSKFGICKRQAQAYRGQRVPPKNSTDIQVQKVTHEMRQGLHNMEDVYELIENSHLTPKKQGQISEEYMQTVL
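Antagonism was scored as loss of TSH-driven cAMP in TSHR cells, stimulated with 4nM TSH (EC80) for 2 hours at 37 deg C and detected by homogeneous HTRF competition immunoassay.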
RXFP1 antagonist = antagonists of human relaxin receptor RXFP1. Q9HBX9. HEK293-RXFP1, relaxin-stimulated cAMP HTRF, 30 min; hits give low values. activity change, negative = inhibition, % at 57.5 µM. 350,000 compounds, 0.59% hits;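 active = activity change of -60% or lower, but not beyond a set lower limit; inconclusive = change between -60% and -40%, or beyond the set limit; inactive = change above -40%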; also: % is scaled to controls: 0 for no effect and ±100 for the full control effect
RXFP1 ag = RXFP1 (human) receptor agonism; Q9HBX9; 370,000 compounds, 0.3% hits; HEK293T-RXFP1 cAMP TR-FRET, 30 min; response scale: percent of porcine relaxin response, buffer zero; AID 2676; Potency, µM (highest dose often 57.5 µM), for inactives: at the highest dose activation, most hits filed as activators; active = well fitted activation curve with a large enough effect; inconclusive = small, poorly fitted or top-dose-only effect; also: potency is read from the fitted curve at half-maximal effect; % is scaled to controls: 0 for no effect and ±100 for the full control effect; nearly all actives have a fitted effect of over 60% in size
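HEK293 cells stably expressing RXFP1, treated 30 min at 37C with compounds plus PDE4 inhibitor Ro 20174; cAMP measured by HTRF TR-FRET. Normalized to buffer and 29 nM porcine relaxin; EC50 by Hill fit.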
Akt phos inh = blocks phosphorylation of Akt; Neuro2A IGF-stimulated pAkt S473 HTRF, 20 min; hits give low values; activity change, % for hits at 50 µM; 360,000 compounds, 0.32% hits; in the data active = activity change below about -80%; inconclusive = mostly about -51% to -80%; also: % is scaled to controls: 0 for no effect and ±100 for the full control effect
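Neuro2A cells in DMEM with 0.5% FBS, overnight at 37 deg C, given compound at single 50 µM final, then IGF (6 nM final) for 20 min at 37 deg C. Lysed; phospho-Akt Ser473 by HTRF after 24 h, 665/615 ratio.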
gsp antag = gsp mutant antagonism; AID 624288; gsp-mutant cells, cAMP HTRF, 30 min; Potency, µM (highest dose often 76.9 µM), for the others: at the highest dose activity change, negative = inhibition, actives largely listed as inhibitors; 340,000 compounds, 0.4% hits; calls by dose curve; cell line not stated here;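 also: intracellular cAMP measured with PDE inhibitor Ro 20-1724 present during compound exposure; potency is read from the fitted curve at half-maximal effect; % is scaled to controls: 0 for no effect and ±100 for the full control effect; nearly all actives have a fitted effect of over 65% in size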
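HTRF cAMP measurement after 30 min RT detection following 30 min, 37C compound treatment alongside […] (added as 300 uM solution) in G418-selected cells seeded at 2000/well and grown 16–24 h.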
gsp ag = gsp mutant agonism; gsp mutant cells, cAMP HTRF, 30 min; 340,000 compounds, 0.13% hits; Potency, µM (titrated, usually from 76.9 µM), inactives show at the highest dose activation (cAMP increase), hits mostly activators; AID 624287; active = well fitted activation curve with a large enough effect; inconclusive = small, poorly fitted or top-dose-only effect, or another doubt; inactive = no such curve, though single readings can be large or run the other way; cell line not stated here;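 also: phosphodiesterase inhibitor Ro 20-1724 added with compounds to block cAMP breakdown; potency is read from the fitted curve at half-maximal effect; nearly all actives have a fitted effect of over 60% in size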
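Cells stably selected in G418 were plated at 2000/well, grown 16-24 hr, then given compounds in DMSO with the PDE inhibitor […] (300 uM solution added) for 30 min at 37C; cAMP was read by HTRF.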
An asterisk follows results filed as active; [ ] = dose if it differs, or a comment. The list is not random: actives were taken first. Their share in the collection is about 1.3%.

Cn1cccc1CC(=O)NNC(=S)NC(=O)c1ccc(F)cc1 was read as TSHR antag 23, RXFP1 antagonist -7, RXFP1 ag 0%, Akt phos inh inactive, gsp antag 23% and gsp ag inconclusive.
Cc1ccc(NC(=O)CCCn2c(=O)c3cccn3c3cccnc32)c(Cl)c1 was read as RXFP1 antagonist 4 and RXFP1 ag -1%.
CCCN1CCN(c2cc3c(cc2F)c(=O)c(S(=O)(=O)c2ccc(Cl)cc2)cn3C)CC1 was read as RXFP1 antagonist -12 and RXFP1 ag 2%.
`C/C(=N/OC(=O)c1ccc(C)cc1)C(=O)c1ccc(Br)cc1` gave TSHR antag 22, RXFP1 antagonist 4, RXFP1 ag -2%, Akt phos inh inactive, gsp antag -5% and gsp ag -8%.
O=C(CCSc1ccc(Cl)cc1)c1ccco1 was read as TSHR antag 1, RXFP1 antagonist 7, RXFP1 ag -3%, Akt phos inh inactive, gsp antag 6% and gsp ag 20%.
COCCNC(=O)CN1C(=O)c2cccc3cccc1c23 was read as TSHR antag -127*, RXFP1 antagonist -5, RXFP1 ag 5%, Akt phos inh inactive, gsp antag 3% and gsp ag 0%[15.4 µM].
For Cc1ccccc1C(=O)NN1CC(C(=O)OCc2ccc(Cl)c(Cl)c2)CC1=O (stereo unspecified) the results were TSHR antag -4, RXFP1 antagonist 0, RXFP1 ag 0%, Akt phos inh inactive, gsp antag 32µM* and gsp ag 6%.
Screening CCn1c(C)nc2cc(C(=O)OC(C(F)(F)C(F)F)C(F)(F)C(F)F)ccc21 returned TSHR antag -7, RXFP1 antagonist -5, RXFP1 ag 0%, Akt phos inh inactive, gsp antag 22µM* and gsp ag 11%.
Screening c1ccc(Nc2nc(Nc3ccccc3)nc(N3CCNCC3)n2)cc1 returned TSHR antag -8, RXFP1 antagonist -101*, RXFP1 ag 1%, Akt phos inh inactive, gsp antag 12% and gsp ag -25%.
Oc1c(C(c2ccc(F)cc2)N2CCOCC2)sc2nc(-c3ccco3)nn12 (stereo unspecified) was read as RXFP1 antagonist 12 and RXFP1 ag 0%.
Screening CCOc1cc(-c2ccc(OC(=O)c3ccc(C)cc3)c(OC)c2)cc(=O)c2c(C)oc(C)c12 returned RXFP1 antagonist -64* and RXFP1 ag 1%.
O=S(=O)(c1ccc(=S)[nH]c1)N1CCCCC1 was read as TSHR antag 9, RXFP1 antagonist -22, RXFP1 ag 0%, Akt phos inh inactive, gsp antag 6% and gsp ag 3%.
CCOC(=O)C1=C(C)N(C[C@@H]2CC[C@@H](Cc3ccc(-c4ccccc4)cc3)O2)C(=O)NC1c1cccc([N+](=O)[O-])c1 (stereo partly specified) was read as TSHR antag -4, Akt phos inh inactive and gsp antag 7%.
Screening O=C(Nc1ccc(-c2nc3cc(Cl)ccc3c(=O)o2)cc1)c1ccco1 returned TSHR antag -9, RXFP1 antagonist -66*, RXFP1 ag 1%, Akt phos inh inactive, gsp antag 13% and gsp ag 7%[15.4 µM].
`COc1ccc(CNS(=O)(=O)c2cc(Br)cc3c2N(C(C)=O)C(C)C3)cc1` (stereo unspecified) gave TSHR antag -5, RXFP1 antagonist -8, RXFP1 ag -2%, Akt phos inh inactive, gsp antag 0% and gsp ag -4%[15.4 µM].
Screening CCc1cc2c(CN3CCN(CCO)CC3)cc(=O)oc2cc1O returned TSHR antag 4, RXFP1 antagonist -6, RXFP1 ag -3%, Akt phos inh -106%*, gsp antag 2% and gsp ag 26%.
O=C(N[C@H]1CCCCNC1=O)c1cc(COc2ccc(F)cc2F)on1 was read as TSHR antag -5, RXFP1 antagonist 0, RXFP1 ag -3%, gsp antag 3% and gsp ag 18%.
OCCN1CCN(c2cc(C(F)(F)F)nc3ccccc23)CC1 was read as TSHR antag -3, RXFP1 antagonist 10, RXFP1 ag 0%, Akt phos inh inactive, gsp antag -4% and gsp ag inconclusive.
CN(C)S(=O)(=O)c1cccc(NC(=S)NCCCn2ccnc2)c1 was read as TSHR antag 7, RXFP1 antagonist -6, RXFP1 ag 8%, Akt phos inh inactive and gsp ag 1%[15.4 µM].
`C[C@@H](O[C@H]1OCCN(Cc2n[nH]c(=O)[nH]2)[C@H]1c1ccc(F)cc1)c1cc(C(F)(F)F)cc(C(F)(F)F)c1` gave RXFP1 antagonist -60*.
`COc1ccc2[nH]c3c(=O)n(CCCC(=O)NC4CCCCC4C)c(=S)[nH]c3c2c1` (stereo unspecified) gave TSHR antag 0, RXFP1 antagonist -66*, RXFP1 ag -2%, Akt phos inh inactive, gsp antag 10% and gsp ag -30%[15.4 µM].
CCCCCCCCCCCCCCCCCCNC(=O)OC1CCN(C(=O)OC[C@H](COC(=O)N(Cc2cccc[n+]2CC)C(=O)c2ccccc2OC)OC)CC1 was read as RXFP1 antagonist -26.
Screening CC(=O)Nc1ccc(C=CC=Cc2cccc([N+](=O)[O-])c2)cc1 returned RXFP1 antagonist -61*, Akt phos inh inactive, gsp antag inconclusive and gsp ag -2%.
Cc1ccc(-c2c(C(=O)N/N=C/c3ccc4c(c3)OCO4)nnn2-c2nonc2N)cc1 was read as TSHR antag -14, RXFP1 antagonist -7, RXFP1 ag 5%, Akt phos inh inactive, gsp antag 25µM* and gsp ag 21%.
Screening CCN1C(=O)c2ccc(C(=O)Nc3ncc(C)s3)cc2C1=O returned TSHR antag 9, RXFP1 antagonist 8, RXFP1 ag 4%, Akt phos inh inactive, gsp antag 8% and gsp ag 8%[15.4 µM].
For O=C(Nc1nnc(-c2ccco2)s1)C1CCCCC1 the results were TSHR antag 1, RXFP1 antagonist -3, RXFP1 ag 5%, gsp antag -3% and gsp ag 11%.
